SMILES strings stand for the structures. The source holds several records for some structures; these can differ, active in one and inactive in another. Calls of active or inactive are those of the source. The calls were made as follows: active = hit-call score of the fitted dose curve at least 0.9, where 1 is the maximum; inactive = score below 0.9.

Read-out in the experiment: Interleukin-8 (IL8), CXCL8 (gene 3576)
Kind of experiment: BSK_SAg_IL8: BioMAP Diversity Plus: SAg Assay for Interleukin-8 (IL8) Biomarker Activity (AID 2283094). To be noted: primary human HUVEC with PBMC; actives raise or lower the signal. The method, then: BSK_SAg is a cell-based, multiplexed-readout assay that uses umbilical vein endothelium and peripheral blood mononuclear cells, a human vascular primary cell co-culture, with measurements taken at 24 hours after chemical dosing in a 96-well plate.BSK_SAg_IL8 is an assay component measured in the BSK_SAg assay. It measures IL-8 antibody related to regulation of gene expression using ELISA technology.Data from the assay component BSK_SAg_IL8 was analyzed into 1 assay endpoint. This assay endpoint, BSK_SAg_IL8, was analyzed with bidirectional fitting relative to DMSO as the negative control and baseline of activity. Using a type of binding reporter, gain or loss-of-signal activity can be used to understand changes in the signaling as they relate to the gene CXCL8. Furthermore, this assay endpoint can be referred to as a primary readout, because this assay has produced multiple assay endpoints where this one serves a signaling function. To generalize the intended target to other relatable targets, this assay endpoint is annotated to the cytokine intended target family, where the subfamily is interleukins.
The levels of cell surface (or secreted, indicated by the prefix "s") biomarker endpoints were measured by ELISA. Overt cytotoxicity to cells in confluent adherent cultures (all systems other than the BT system) was assessed by measuring total protein levels using sulforhodamine B (SRB) staining in parallel cultures at the time of biomarker measurements, indicated as SRB endpoints. For proliferation assays for adherent cell types, individual cell types are cultured at sub-confluence and relative cell numbers quantified by SRB staining at time points optimized for each system (48 h: 3C and CASM3C systems; 72 h: BT and HDF3CGF systems; 96 h: SAg system). SRB was performed by staining cells with 0.1% SRB after fixation with 10% TCA and reading wells at 560 nm.Viability and proliferation of PBMC (T cells) was quantified by Alamar Blue reduction for the SAg and BT systems. For PBMC viability (referred to as PBMC Cytotoxicity within the assay endpoint names), cells were plated (75,000/well in a 96-well plate) and then chemical samples added for 1 h before addition of activators, SEB and TSST-1 (20 ng/mL final concentration each). Cells were incubated for 90 h. Then, Alamar Blue (20 uL/well) (Invitrogen, Cat DAL1100) was added for 6 h, and the plates were read with a fluorescence microplate reader at 546/580 nm (excitation/emission). For PBMC proliferation, cells were plated and activated as above but incubated for only 16 h prior to addition of Alamar Blue. Plates were read after 6 h.
Turning to `CCOc1ccc(C(C)(C)COCc2cccc(Oc3ccccc3)c2)cc1`, the outcome was inactive.

In the case of `COP(=O)(CCC(=O)NCO)OC`, the result was inactive.

For the compound `O=P(OCC(Br)CBr)(OCC(Br)CBr)OCC(Br)CBr` (stereo not given), the result was inactive.

As to `CCC1(c2ccccc2)C(=O)N=C(O)NC1=O` (stereo not given), the result was inactive.

On to `O=C(O)C1C(C(=O)O)C2(Cl)C(Cl)=C(Cl)C1(Cl)C2(Cl)Cl` (stereo not given), for which the outcome was inactive.

`CCOP(=S)(NC(C)C)Oc1ccccc1C(=O)OC(C)C` (stereo not given): the result was inactive.

What is called AC50 is the concentration giving half of the maximal activity seen. As to `O=C(O)C(F)(OC(F)(F)C(F)(F)C(F)(F)F)C(F)(F)F` (stereo not given), the outcome was inactive and the AC50 is 9.29 µM (active).

Consider `Nc1ccc([N+](=O)[O-])cc1Cl`, for which the result was inactive.

For `COP(N)(=S)OC`, the result was inactive.

For the compound `CCOP(=S)(Oc1ccc([N+](=O)[O-])cc1)c1ccccc1` (stereo not given), the result was inactive.

In the case of `OCC(F)(F)OC(F)(F)C(F)(F)OC(F)(F)C(F)(F)OC(F)(F)CO`, the result was inactive and the AC50 is 17.9 µM (active).

For the compound `CCOC(=O)c1ccccc1C(=O)OCC`, the outcome was inactive.

For the compound `CCOP(=S)(OCC)SCSCC`, the result was inactive.

As for `CC(C)(C)OOC(C)(C)C`, the outcome was inactive.

Take `c1ccc2c(c1)sc1ccccc12`: the outcome was inactive.

Regarding `O=C(O)C=CC(F)(C(F)(F)F)C(F)(F)F`, the result was inactive.

Consider `Cc1c([N+](=O)[O-])cc2c(c1[N+](=O)[O-])C(C)(C)CC2(C)C`, for which the outcome was inactive.

For `ClC(Cl)(Cl)c1ccccc1`, the outcome was inactive.

Regarding `Cc1ccc(N)cc1N`, the outcome was inactive.

As to `c1ccc2c(c1)Nc1ccccc1S2`, the outcome was inactive.

On to `Cc1ccc(O)cc1C`, for which the result was inactive.

For the compound `CCCCOCCOP(=O)(OCCOCCCC)OCCOCCCC`, the outcome was inactive.

As to `Cc1ccc2c(c1N)C(=O)c1ccccc1C2=O`, the result was inactive.

Turning to `CCOP(=S)(OCC)SCn1nnc2ccccc2c1=O`, the result was inactive.

In the case of `ClC(Cl)c1ccccc1`, the result was inactive.

With `O=C(O)C(F)(F)C(F)(F)C(=O)O`, the result was inactive.

Consider `O=c1ssc(Cl)c1Cl`, for which the AC50 was 8.19 µM (active).

Take `CCOP(=S)(S)OCC`: the outcome was inactive.

For the compound `Nc1ccc2ccccc2c1`, the outcome was inactive.

Turning to `O=S(=O)(F)C(F)(F)C(F)(F)C(F)(F)C(F)(F)C(F)(F)C(F)(F)C(F)(F)C(F)(F)F`, the result was inactive.

Regarding `O=C(O)C(F)(F)OC(F)(F)C(F)(F)OC(F)(F)F`, the outcome was inactive.

For the compound `CCNc1nc(Cl)nc(NC(C)(C)C)n1`, the outcome was inactive.

For the compound `CCOS(=O)(=O)OCC`, the outcome was inactive.

With `CCC(C)(C)c1ccc(O)cc1`, the result was inactive.

In the case of `CCCCN(CCCC)N=O`, the outcome was inactive.

Take `O=[N+]([O-])c1ccc(Cl)c(Cl)c1`: the outcome was inactive.

Consider `COP(=O)(O)OC`, for which the outcome was inactive.

`O=S1(=O)OCC2C(CO1)C1(Cl)C(Cl)=C(Cl)C2(Cl)C1(Cl)Cl` (stereo not given): the result was inactive.

Values taken from PubChem BioAssay (EPA / NIEHS).
